FAS-TE inh – FAS thioesterase domain inhibitors, primary screen, biochemical, fluorescence intensity, uHTS; Fatty acid synthase (Homo sapiens), P49327; recombinant FAS-TE, OMFH fluorogenic substrate, fluorescence endpoint; inhibition, % at 15 µM; hit rate 0.67% among 360,000;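 active means compounds whose normalised, plate-corrected inhibition of enzyme fluorescence in the single-dose primary screen is 50% or more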;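 further: 0% = DMSO with enzyme and 100% = substrate without enzyme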
Target sequence (P49327 whole entry, looked up, the tested form may be a part): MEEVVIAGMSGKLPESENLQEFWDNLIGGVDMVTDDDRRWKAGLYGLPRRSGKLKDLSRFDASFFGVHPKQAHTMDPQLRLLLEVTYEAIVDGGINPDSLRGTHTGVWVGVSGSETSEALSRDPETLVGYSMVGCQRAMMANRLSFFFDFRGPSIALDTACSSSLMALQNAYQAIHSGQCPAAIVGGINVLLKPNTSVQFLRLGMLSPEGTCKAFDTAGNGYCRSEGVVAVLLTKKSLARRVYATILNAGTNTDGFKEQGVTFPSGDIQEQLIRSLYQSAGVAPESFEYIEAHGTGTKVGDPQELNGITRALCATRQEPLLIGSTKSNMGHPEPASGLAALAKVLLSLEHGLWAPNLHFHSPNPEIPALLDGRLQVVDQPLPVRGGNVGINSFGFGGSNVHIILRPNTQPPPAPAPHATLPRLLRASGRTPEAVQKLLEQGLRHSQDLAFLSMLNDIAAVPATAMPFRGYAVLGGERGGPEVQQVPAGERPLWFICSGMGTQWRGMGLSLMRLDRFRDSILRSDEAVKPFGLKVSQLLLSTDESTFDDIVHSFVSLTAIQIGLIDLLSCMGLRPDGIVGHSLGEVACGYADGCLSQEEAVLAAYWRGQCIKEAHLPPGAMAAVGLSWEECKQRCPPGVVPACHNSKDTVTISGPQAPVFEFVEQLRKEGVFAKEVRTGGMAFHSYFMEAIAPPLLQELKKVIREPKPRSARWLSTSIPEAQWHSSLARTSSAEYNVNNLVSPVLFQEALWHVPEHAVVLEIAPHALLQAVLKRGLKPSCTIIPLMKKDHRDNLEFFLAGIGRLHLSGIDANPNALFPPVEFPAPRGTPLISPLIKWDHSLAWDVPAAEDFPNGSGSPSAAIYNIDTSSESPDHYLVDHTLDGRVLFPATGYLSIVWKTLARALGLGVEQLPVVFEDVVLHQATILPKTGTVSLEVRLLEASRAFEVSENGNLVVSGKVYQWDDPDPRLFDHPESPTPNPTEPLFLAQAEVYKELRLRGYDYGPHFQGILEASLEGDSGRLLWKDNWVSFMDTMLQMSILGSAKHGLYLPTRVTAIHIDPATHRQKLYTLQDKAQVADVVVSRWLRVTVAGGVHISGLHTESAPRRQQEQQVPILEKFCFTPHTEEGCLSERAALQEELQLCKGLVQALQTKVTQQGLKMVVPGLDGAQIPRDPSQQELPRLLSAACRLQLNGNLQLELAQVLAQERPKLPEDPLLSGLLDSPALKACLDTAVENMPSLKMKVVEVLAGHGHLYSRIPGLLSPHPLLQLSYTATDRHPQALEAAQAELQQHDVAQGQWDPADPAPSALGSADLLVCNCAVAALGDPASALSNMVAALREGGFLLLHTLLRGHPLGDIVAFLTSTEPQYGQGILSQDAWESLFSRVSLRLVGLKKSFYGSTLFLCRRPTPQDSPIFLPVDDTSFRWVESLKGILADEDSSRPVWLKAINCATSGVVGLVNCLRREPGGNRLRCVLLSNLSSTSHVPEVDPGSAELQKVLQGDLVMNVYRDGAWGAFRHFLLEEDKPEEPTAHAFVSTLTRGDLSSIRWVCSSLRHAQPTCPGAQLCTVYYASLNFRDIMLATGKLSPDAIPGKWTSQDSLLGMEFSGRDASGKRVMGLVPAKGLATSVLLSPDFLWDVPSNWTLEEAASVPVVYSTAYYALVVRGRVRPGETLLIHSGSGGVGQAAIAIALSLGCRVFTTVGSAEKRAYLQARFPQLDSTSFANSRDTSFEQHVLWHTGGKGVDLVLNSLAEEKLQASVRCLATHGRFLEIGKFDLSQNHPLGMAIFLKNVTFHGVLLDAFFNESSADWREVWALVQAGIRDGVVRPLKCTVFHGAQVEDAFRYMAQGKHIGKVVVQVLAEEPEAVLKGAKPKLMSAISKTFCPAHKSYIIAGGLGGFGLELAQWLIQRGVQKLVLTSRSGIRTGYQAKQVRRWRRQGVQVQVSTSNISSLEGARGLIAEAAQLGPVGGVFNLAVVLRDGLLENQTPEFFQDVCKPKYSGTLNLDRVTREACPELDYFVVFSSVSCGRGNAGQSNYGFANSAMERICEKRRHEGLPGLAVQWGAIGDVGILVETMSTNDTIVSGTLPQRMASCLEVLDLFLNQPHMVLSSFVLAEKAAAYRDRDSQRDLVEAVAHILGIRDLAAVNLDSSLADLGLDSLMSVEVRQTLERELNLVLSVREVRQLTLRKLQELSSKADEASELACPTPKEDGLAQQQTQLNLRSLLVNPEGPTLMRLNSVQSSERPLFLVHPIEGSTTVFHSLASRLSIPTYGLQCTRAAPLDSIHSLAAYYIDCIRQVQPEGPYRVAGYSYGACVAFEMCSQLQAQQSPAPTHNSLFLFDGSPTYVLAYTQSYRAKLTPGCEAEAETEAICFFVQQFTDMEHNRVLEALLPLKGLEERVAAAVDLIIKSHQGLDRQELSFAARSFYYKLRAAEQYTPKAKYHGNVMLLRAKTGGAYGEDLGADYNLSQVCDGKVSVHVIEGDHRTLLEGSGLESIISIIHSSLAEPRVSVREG
NR3A LBD binder – binders of NR3A ligand-binding domain, primary screen, biophysical, differential scanning fluorimetry, uHTS; Tm shift relative to glycine control, % at 25 µM; AID 1259313, 2017; hit rate 2.5% among 340,000; NR3A LBD differential scanning fluorimetry, Tm shift; 0% = protein alone, 100% = glycine-bound protein;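 active means melting temperature shift of at least 10% of the positive control shift, at one fixed dose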
MPTP block – mitochondrial permeability transition pore inhibitors, primary screen, biochemical, isolated mouse mitochondria, absorbance; Ca2+ swelling absorbance, 30 min; inhibition, % at 10 µM; hit rate 1.4% among 360,000; AID 602449, 2012;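 active means inhibition of 50% or more, scaled per plate between neutral and stimulator controls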;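 further: 0% = DMSO wells given calcium and 100% = 1 mM EGTA wells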
beta cell repl – inducers of MIN6 beta-cell proliferation, primary screen, ATP luminescence, uHTS. MIN6 cells proliferation, ATPlite luminescence, 48 h; cells starved in 0.2% serum; 100% = growth in 10% serum. proliferation, % at 10 µM. hit rate 0.29% among 330,000;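 active means compounds whose signal lies at least 3.5 SD above the mean of all wells on their plate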;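 further: 0% = DMSO-treated cells in low-serum medium and 100% = 10% serum control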
pCIP destab – p/CIP-EGFP fusion destabilizers, primary screen, fluorescence, F442A cells. decrease of EGFP signal, % at 10 µM. 16 h. hit rate 0.01% among 290,000;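 active means EGFP signal decrease of at least 30% at 10 µM or well 3 SD below plate mean, unless failing retest; inactive means the rest, including hits failing retest or dose response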
Numbers without * were called inactive; nt = no result shown. Shown are actives, neighbours in structure and some others; about 4.1% of the full set was active somewhere.

SMILES	FAS-TE inh	NR3A LBD binder	MPTP block	beta cell repl	pCIP destab
COc1cc(/C=N/Nc2ccc(C(=O)O)cc2)ccc1O	-7	27*	0	1	10
CN(CC(=O)OCC(N)=O)S(=O)(=O)c1ccc(Cl)cc1	-10	0	-1	0	2
CC(C)NC(=O)C1(C)CN(S(C)(=O)=O)CC(=O)N1C1CC1 (stereo not given)	nt	nt	-1	nt	nt
COc1cc(SC)ccc1C(=O)Nc1ccc2c(c1)OCCO2	14	14*	0	-4	-7
C[C@@H]1O[C@@H](Oc2c(-c3ccc(O)c(O)c3)oc3cc(O)cc(O)c3c2=O)[C@H](O)[C@H](O)[C@H]1O	-2	-2	0	5	nt
O=C(CNc1ccc2ccccc2c1)N/N=C/C=C/c1cccc([N+](=O)[O-])c1	5	22*	1	-6	-1
O=C(/C=C/c1ccc([N+](=O)[O-])cc1)c1cccnc1	-6	24*	0	-5	0
CC(C)C[C@@H](CN1CCC[C@H]1CN1C(=O)C(=O)NC[C@@H]1Cc1ccccc1)N1C[C@H](Cc2ccc(O)cc2)N(CC2CCCCCC2)C(=O)C1=O	37	nt	-6	nt	nt
CSc1ccc(C=NNc2ccc(S(=O)(=O)Nc3ccccc3C(=O)O)cc2[N+](=O)[O-])cc1	40	9	49	-6	nt
CCCNC(=O)OC1CC2CC1[C@H]1CCCCN1C2=O (stereo not given in full)	-9	nt	1	nt	nt
COc1cc(/C=N/N2CCN(c3ccccc3OC)CC2)ccc1OC(C)=O	-1	0	2	-1	-14
CCOc1ccc(C(=O)Nc2ccc(NC(=O)c3ccco3)c(Cl)c2)cc1Br	-8	40*	4	1	-3
O=C(COc1ccc(Cl)cc1)Nc1cc(NC(=O)COc2ccc(Cl)cc2)cc(C(=O)O)c1	16	12*	1	1	-8
CC(=O)Nc1cccc(NC(=O)c2ccc3[nH]c(C)c(C)c3c2)c1	-2	28*	-3	0	-3
O=C(CSc1nc2ccccc2c(=O)n1-c1ccc(F)cc1F)NC1CCS(=O)(=O)C1 (stereo not given)	-6	nt	0	nt	nt
O=S1(=O)N[C@@H](Cc2ccccc2)COc2cc(N3CCN(Cc4ccccc4F)CC3)ccc21	-4	nt	1	nt	nt
COc1ccc2c(c1)CCC(=O)[C@H](O)C[C@H](c1ccccc1)OC2=O	-6	nt	1	nt	nt
O=[N+]([O-])c1ccccc1/C=C/C=N/Nc1ccc(S(=O)(=O)Nc2ccc(Cl)cc2)cc1[N+](=O)[O-]	46	11*	4	-7	-21
COc1cc(/C=N/NC(=O)COc2ccc(Cl)cc2)ccc1OS(=O)(=O)c1ccc(C)cc1	29	12*	6	-5	-3
CC(C)(C)c1cc(NC(=O)COC(=O)c2ccc(O)cc2O)n(-c2ccccc2)n1	-2	-5	-3	-1	nt
COc1cc(OC)cc(-c2c(C#Cc3ccsc3)c3cc(-c4ccc5cc[nH]c5c4)ccc3n2C)c1	36	6	-1	-3	nt
CC(=O)c1ccc(NC(=O)COC(=O)c2c3c(nc4ccccc24)/C(=C\c2cccs2)CCC3)cc1	32	4	22	-5	-18
O=C1C2=C(NC(=S)NC2c2ccc(Cl)cc2)NC(c2ccc(Cl)cc2)N1c1ccc(Cl)cc1 (stereo not given)	-100	22*	2	-6	0
CCOc1ccc(NC(=O)c2cc3cc4ccc(OC)cc4nc3o2)cc1	-8	13*	1	-3	-8
O=C(O)c1ccc(NC(=S)NC(=O)c2cccc(COc3ccccc3)c2)cc1	2	-8	-2	-2	-7
SMILES	FAS-TE inh	NR3A LBD binder	MPTP block	beta cell repl	pCIP destab
O=C(CSc1nnc(-c2ccccc2)n1-c1ccccc1)N1c2ccccc2Sc2ccccc21	-2	-2	2	-1	-13
CC1(C)CCC(=O)c2ccccc21	-2	0	0	nt	nt
Cc1cccc(OCc2nc3c4c(ncn3n2)-c2ccccc2CC42CCCC2)c1	17	2	5	0	5
CCOc1ccccc1C(=O)Nc1ccc(NC(=O)c2ccccc2)cc1	4	17*	0	-1	-2
Nc1n[nH]c(N)c1N=Nc1cccc(C(F)(F)F)c1	-7	20*	0	-3	5
Cc1cccc(NC(=S)N(Cc2cccs2)Cc2cc3cc(C)ccc3[nH]c2=O)c1	24	9	1	-4	-4
O=C(CSc1ccccc1)Nc1ccc2sccc2c1	10	17*	0	-5	-2

Screening results (PubChem)
